From the supplement of paper PMC11732987, “Enantioselective OTUD7B fragment discovery through chemoproteomics screening and high-throughput optimisation” (Communications Chemistry, 2025)

Target: T1, ALG13 (UniProt Q9NP73)
T1 sequence (whole entry): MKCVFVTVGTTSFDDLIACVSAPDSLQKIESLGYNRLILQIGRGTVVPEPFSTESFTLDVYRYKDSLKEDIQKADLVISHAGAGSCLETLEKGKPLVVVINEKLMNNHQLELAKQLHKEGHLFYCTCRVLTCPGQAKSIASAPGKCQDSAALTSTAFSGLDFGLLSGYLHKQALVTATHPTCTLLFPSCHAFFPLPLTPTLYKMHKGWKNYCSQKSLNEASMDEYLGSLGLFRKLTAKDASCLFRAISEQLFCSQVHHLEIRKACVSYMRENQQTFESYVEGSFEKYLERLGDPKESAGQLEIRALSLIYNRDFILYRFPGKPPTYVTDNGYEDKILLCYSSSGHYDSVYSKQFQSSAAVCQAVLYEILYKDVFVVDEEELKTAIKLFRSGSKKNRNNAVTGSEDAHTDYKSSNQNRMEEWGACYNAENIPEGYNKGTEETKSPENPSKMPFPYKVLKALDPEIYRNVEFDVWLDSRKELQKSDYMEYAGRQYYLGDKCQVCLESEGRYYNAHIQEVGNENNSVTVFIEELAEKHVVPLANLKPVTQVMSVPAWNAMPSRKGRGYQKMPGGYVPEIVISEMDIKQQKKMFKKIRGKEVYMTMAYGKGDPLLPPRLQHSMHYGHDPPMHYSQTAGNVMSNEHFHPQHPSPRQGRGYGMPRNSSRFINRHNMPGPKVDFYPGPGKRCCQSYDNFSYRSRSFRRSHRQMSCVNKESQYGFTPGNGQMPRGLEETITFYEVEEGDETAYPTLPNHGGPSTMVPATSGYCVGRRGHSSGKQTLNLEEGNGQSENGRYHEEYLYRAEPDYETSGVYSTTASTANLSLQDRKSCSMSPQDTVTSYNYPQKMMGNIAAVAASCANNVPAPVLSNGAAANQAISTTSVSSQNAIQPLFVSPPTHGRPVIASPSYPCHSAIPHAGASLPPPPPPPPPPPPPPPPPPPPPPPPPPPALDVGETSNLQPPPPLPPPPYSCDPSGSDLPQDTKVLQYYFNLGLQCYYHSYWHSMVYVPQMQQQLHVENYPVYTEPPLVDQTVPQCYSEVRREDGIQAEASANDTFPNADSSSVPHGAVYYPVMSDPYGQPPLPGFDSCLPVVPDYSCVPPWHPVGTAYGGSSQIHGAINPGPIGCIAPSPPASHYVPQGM
Test: log2 ratio of Biotin-Ahx-Ub-VS probe labelling (fragment/DMSO); higher = less target engagement (more negative = stronger competition), active = hit call of the paper (q ≤ 0.05, log2 ratio ≤ -1)
Details: compound concentration: 200 uM; treatment time: 3 h
In short: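 Labelling with Biotin-Ahx-Ub-VS (0.5 µM final, 1 h) followed a 3 h triplicate treatment of HEK293T lysate (495 µg per sample, Tris/CHAPS/IGEPAL buffer with protease inhibitors) with fragment at 200 µM or vehicle. Labelled DUBs were NeutrAvidin-enriched, digested with LysC and trypsin, and run by diaPASEF LC-MS/MS. The values, average log2 fragment/vehicle ratios by unpaired t-test, come from global-median-normalised Spectronaut label-free quantities. Proteins with ≥2 unique peptides were used.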

log2 ratio of Biotin-Ahx-Ub-VS probe labelling, inactive:
Cl.O=C(CCl)N1CCC(n2nc3ccccc3n2)CC1 -0.254
Cc1cccc(C)c1NC(=O)CCl 0.022
CCN(C(=O)CCl)C1CCS(=O)(=O)C1 (stereo not given) -0.231
Cl.O=C(CCl)N[C@H]1C[C@@H](n2cccn2)C1 -0.266
Cc1ccc2nnc(CNC(=O)CCl)n2c1 0.205
O=C(CCl)Nc1ccc(N2CCCC2=O)cc1 0.0794
Cl.O=C(CCl)NCc1ccnc(Oc2ccccc2F)c1 0.177
O=C(CCl)N1CCC(S(=O)(=O)c2ccc(F)cc2)CC1 -0.536
Cl.O=C(CCl)N1CCn2ncc(O)c2C1 0.326
Cc1cccc(NC(=O)CCl)c1C 0.138
CCN(C(=O)CCl)C1CCCCC1 0.0472
O=C(CCl)NC1(c2ccc3c(c2)OCCO3)CCCC1 -0.035
O=C(CCl)N1CCN(C(=O)Nc2ccccc2)CC1 0.164
O=C(CCl)NC(Cn1ccccc1=O)c1ccccc1 (stereo not given) 0.152
CC1CCc2onc(CNC(=O)CCl)c2C1 (stereo not given) 0.206
O=C(CCl)N1CCCCCC1c1ncon1 (stereo not given) 0.0534
Cc1cccc(N(CCC#N)C(=O)CCl)c1C -0.29
O=C(CCl)Nc1ccccc1C(F)(F)F 0.259
Cc1ccccc1OCC(=O)N1CCN(C(=O)CCl)CC1 -0.255
CN(C)C(=O)c1ccc(CNC(=O)CCl)cc1 0.104
Cl.Cn1cnc2cc(CNC(=O)CCl)ccc21 0.056
N#Cc1ccc(CNC(=O)CCl)cc1 -0.583
Cc1nc(CN2CCCN(C(=O)CCl)CC2)no1.Cl -0.458
Cc1ccc(C)c(NC(=O)CCl)c1 0.0947
Cc1cc(CC(C)NC(=O)CCl)n[nH]1 (stereo not given) 0.0722
O=C(CCl)N1CCCN(C(=O)c2ccc(Cl)cc2)CC1 -0.303
Cl.O=C(CCl)NCCN1CCc2ccccc21 -0.000809
CC1(NC(=O)CCl)CCS(=O)(=O)C1 (stereo not given) -0.0745
N#Cc1ccc(Cl)cc1NC(=O)CCl -0.187
O=C(CCl)N1CCCC1c1ccsc1 (stereo not given) -0.0335
O=C(CCl)NCc1ccc(N2CCOCC2)nc1 0.174
O=C(CCl)NCc1cccc(F)c1 -0.54
COc1ccccc1C(C)NC(=O)CCl (stereo not given) -0.0378
COc1ccc(Cl)cc1NC(=O)CCl 0.166
O=C(CCl)N1CCC(c2nc3ccccc3o2)CC1 -0.377
